Data on 93 compounds can be found in PubChem BioAssay AID588397 (National Center for Advancing Translational Sciences (NCATS), 2011).

“And” between values parts separate entries of the source, which are not always exact repeats. Equal entries are not always repeated. Out of some 1,300 compounds screened, about 1,000 (77%) were called active. About 7% were inconclusive and are not listed. Calls come from the whole dose curve; as a rule, active = well fitted inhibition curve with a large enough effect; inconclusive = small, poorly fitted or top-dose-only effect; inactive = no such curve, though single readings can be large or run the other way. So high a share suggests a set chosen from earlier hits. The list shows a part of the results.
Potency is the fitted concentration of half-maximal effect.

This experiment can be described thus: qHTS of small molecules that selectively kill Giardia lamblia: Hit Validation.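 Note: viability measured as ATP content by luminescence so killing lowers signal; trophozoites exposed to compounds for 48 h anaerobically at 37 °C; nearly all actives have a fitted effect of over 65% in size.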 To be noted: Giardia lamblia trophozoite viability, dose-response; series mostly up to 38.3 µM. The method, boiled down: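 Trophozoites 100 cells/well + cpd; 48 hrs, 37 deg C, anaerobic. ATPLite 1-Step added, 15-30 min RT, luminescence read (ATP-based viability).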
Regarding `COc1ccc(S(=O)(=O)N2CCOCC2)cc1NC(=O)COc1cccnc1[N+](=O)[O-]`, the Potency was 5.79 µM (active). `O=C(Nc1ccc(N2CCOCC2)cc1)c1ccc([N+](=O)[O-])o1`: the Potency was 0.579 µM (active). For `CC(=O)Nc1ccc(/C=C/c2noc(-c3ccccc3O)n2)cc1` the value was “inactive”; for `CC1CCN(c2ccc(NC(=O)c3ccc([N+](=O)[O-])o3)cc2)CC1`, 1.16 µM (active). The same measure for `CCN(C(=O)N(CC)c1ccccc1)c1ccccc1`: “inactive”; for `CCC(=O)N1CCN(c2ccccc2NC(=O)c2ccc([N+](=O)[O-])o2)CC1`: 0.818 µM (active). For `O=C(Nc1ccc(N2CCN(Cc3ccccc3F)CC2)cc1)c1ccc([N+](=O)[O-])o1` the value was 1.16 µM (active). As to `O=[N+]([O-])c1cc(C(F)(F)F)ccc1Oc1cccnc1[N+](=O)[O-]`, the Potency was 4.1 µM (active).

On to `O=C(Cc1ccccc1)N/N=C/c1ccc([N+](=O)[O-])s1`, for which the Potency was 1.83 µM (active). The same measure for `N#Cc1c(NC(=O)c2ccc([N+](=O)[O-])o2)sc2c1CCC2`: 0.365 µM (active); for `O=[N+]([O-])c1cnc2ccccn12`: 2.05 µM (active). For `O=[N+]([O-])c1cccc2nc3ccccc3c(NCCCn3ccnc3[N+](=O)[O-])c12` the value was 1.63 µM (active); for `COC(=O)Nc1nc2ccc(Sc3ccccc3)cc2[nH]1`, 0.23 µM (active). With `COC(=O)/C(=C\c1ccc([N+](=O)[O-])o1)NC(=O)c1ccccc1`, the Potency was 1.03 µM (active).

Turning to `CCN1CCN(Cc2ccc(NC(=O)Nc3ccccc3)cc2)CC1`, the Potency is 9.18 µM (active). On to `CCOC(=O)C1=C(C)N=c2s/c(=C/c3cccc([N+](=O)[O-])c3O)c(=O)n2C1c1ccc(OC)cc1OC` (stereo not drawn), for which the Potency is 1.83 µM (active).

For `CCc1ccc(C(=O)Nc2nc3ccccc3[nH]2)cc1`, the Potency was 0.46 µM (active).

With `COc1cc(SC)ccc1C(=O)Nc1nc2ccccc2[nH]1`, the Potency is 0.146 µM (active). The same measure for `CC(C)(C)C(=O)N1CCN(c2ccc(NC(=O)c3ccc([N+](=O)[O-])o3)cc2)CC1`: 1.45 µM (active); for `O=[N+]([O-])c1ccc(/C=[N+](\[O-])[C@@H]2CCCC[C@@H]2/[N+]([O-])=C/c2ccc([N+](=O)[O-])o2)o1`: 0.65 µM (active); for `COc1ccccc1CN=c1c([N+](=O)[O-])nn(-c2ccc3c(c2)OCCO3)n1O`: 4.6 µM (active). Take `COc1ccc(NC(=O)c2ccc([N+](=O)[O-])o2)cc1`: the Potency is 1.03 µM (active). With `Cc1ccc(NC(=O)COc2cccnc2[N+](=O)[O-])cc1S(=O)(=O)N1CCCCC1`, the Potency is 4.1 µM (active). The same measure for `NC(=O)CCCn1c(C(=O)c2cc(Cl)c(N)c(Cl)c2)c2ccc([N+](=O)[O-])cc2[n+]1[O-]`: 5.16 µM (active). The same measure for `Fc1ccc(CN2CC[C@H]3C=CCc4cccc(c43)C2)cc1`: “inactive”. The same measure for `Cc1ncc([N+](=O)[O-])n1CCOC(=O)c1ccccc1`: 1.03 µM (active). Regarding `COc1ccc(S(=O)(=O)N2CCCCC2)cc1NC(=O)c1ccc([N+](=O)[O-])o1`, the Potency was 1.45 µM (active).

`O=C(Nc1cc([N+](=O)[O-])c2[nH]c(=O)c3ccccc3c2c1)C(F)(F)F`: the Potency was 1.03 µM (active).

Turning to `COc1cc2c(cc1OC)-c1c(OC)c(OC)cc3ccnc(c13)C2=O`, the Potency was 0.579 µM (active). The same measure for `O=C(Nc1ccc(S(=O)(=O)N2CCCC2)cc1)c1ccc([N+](=O)[O-])o1`: 1.16 µM (active); for `O=C(CCS(=O)(=O)c1ccccc1)Nc1ncc([N+](=O)[O-])s1`: 1.16 µM (active); for `CCOC(=O)C1CCN(C(=O)c2c(C)oc3c2C(=O)c2ccccc2C3=O)CC1`: 2.05 µM (active). The same measure for `O=C(Nc1csc([N+](=O)[O-])c1)Nc1ccccc1Cl`: 1.63 µM (active); for `O=C(COC(=O)c1cc(Cl)ccc1O)NC(=O)NCc1ccccc1`: “inactive”; for `O=C1C(c2ccncc2)=C(O)c2ccccc21`: 9.18 µM (active). With `O=C(NCC1CCN(Cc2ccccc2F)CC1)Nc1ccccc1F`, the Potency entry is “inactive”. The same measure for `O=[N+]([O-])c1ccc(/C=[N+](\[O-])CCO)o1`: 1.16 µM (active). As for `Cc1ccc(CNC(=O)c2cc(-c3ccccc3C)n(CC3CC(c4cccc([N+](=O)[O-])c4)=NO3)n2)cc1` (stereo not drawn), the Potency was 2.9 µM (active). Turning to `COc1ccc(NS(=O)(=O)c2ccc(C)cc2)c([N+](=O)[O-])c1`, the Potency is 1.83 µM (active). Consider `Cc1cc(Nc2ccccc2)c2c([N+](=O)[O-])cc(C)c(C)c2n1`, for which the Potency was 0.259 µM (active). For `CN(C)S(=O)(=O)c1ccc(N2CCCC2)c(C(=O)N2CCN(c3ccc([N+](=O)[O-])cc3)CC2)c1` the value was 1.83 µM (active); for `COc1ccccc1Nc1cc(C)nc2c(C)ccc([N+](=O)[O-])c12`, 2.59 µM (active); for `COc1ccc(-n2nc([N+](=O)[O-])c(=NCCc3ccc(Cl)cc3)n2O)cc1`, 1.45 µM (active).

Turning to `Cc1ccc(-c2csc(NC(=O)c3ccc([N+](=O)[O-])o3)n2)cc1`, the Potency is 1.63 µM (active). The same measure for `O=C(COc1cccnc1[N+](=O)[O-])Nc1ccc2c(c1)CCC2`: 16.3 µM (active); for `NNC(=O)c1cccc(Cn2cc(Br)c([N+](=O)[O-])n2)c1`: 1.16 µM (active). For `CCS(=O)(=O)Nc1cccc(C2=NN(S(=O)(=O)c3ccc(C)cc3)C(c3ccco3)C2)c1` (stereo not drawn) the value was “inactive”. The same measure for `O=C(NCC(c1ccco1)N1CCCC1)c1ccc(S(=O)(=O)Nc2ccccc2Cl)cc1` (stereo not drawn): “inactive”.

Regarding `COc1ccc(OC)c(/C=C/c2ccc3ccccc3n2)c1`, the Potency entry is “inactive”. For `O=C(NN1C(=O)c2ccccc2NC1c1ccc([N+](=O)[O-])o1)c1ccccc1` (stereo not drawn) the value was 1.03 µM (active).

As to `CC(NC(=O)c1ccc(N(C)C)c([N+](=O)[O-])c1)c1ccc(-n2ccnc2)cc1` (stereo not drawn), the Potency is 4.6 µM (active). Turning to `CCn1c(=NC(=O)c2cccc(N3C(=O)CCC3=O)c2)sc2c(OC)ccc(OC)c21`, the Potency was 2.31 µM (active). The same measure for `CC(C)CNC(=S)NC(=O)c1csc([N+](=O)[O-])c1`: 1.3 µM (active). For `O=C(C1=C(c2ccccc2)C(=O)c2ccccc2C1=O)c1ccccc1` the value was 11.6 µM (active); for `COc1ccc(CNC(=O)CN2C(=O)COc3ccc(S(=O)(=O)N4CCCCC4)cc32)cc1`, “inactive”; for `COc1ccc(-n2nc([N+](=O)[O-])c(=NCCc3ccc(C)cc3)n2O)cc1`, 4.1 µM (active). For the compound `O=C(Nc1ccc(N2CCN(C(=O)c3ccc(Cl)cc3)CC2)cc1)c1ccc([N+](=O)[O-])o1`, the Potency is 0.579 µM (active). The same measure for `CN(Cc1ccccc1)C(=O)c1ccc(NC(=O)Cc2cccc(NC(=O)C3CCN(C(=O)C4CC4)CC3)c2)cc1`: “inactive”; for `COc1ccc(OCc2cc(C(=O)N(C)Cc3cc(C4CC4)n[nH]3)no2)c(Cl)c1`: “inactive”. The same measure for `Cc1cc(C(=O)N/N=C/c2ccc(O)c([N+](=O)[O-])c2)n[nH]1`: 6.5 µM (active); for `Cc1nnc(SCc2ccc([N+](=O)[O-])cc2)[nH]c1=O`: 2.31 µM (active); for `CC(=O)c1cc(N2CCOCC2)ccc1[N+](=O)[O-]`: 1.83 µM (active). Consider `O=Nc1c2ccc[nH]c-2c2ccc([N+](=O)[O-])cc12`, for which the Potency was 1.03 µM (active).

Regarding `O=c1[nH]cnc2ccc([N+](=O)[O-])cc12`, the Potency is 1.63 µM (active). `O=C(Nc1ncc([N+](=O)[O-])s1)c1cccs1`: the Potency is 460 nM (active) and 729 nM (active). In the case of `Cc1cc(C)cc(NC(=O)c2ccc([N+](=O)[O-])o2)c1`, the Potency is 1.03 µM (active). The same measure for `COc1ccc(-n2nc([N+](=O)[O-])c(=NCCc3ccccc3)n2O)cc1`: 1.16 µM (active). The same measure for `COc1ccc(-n2nc([N+](=O)[O-])c(=NCc3ccc4c(c3)OCO4)n2O)cc1`: 14.5 µM (active); for `O=c1cc(-c2ccccc2)[nH]c2cc(Cl)ccc12`: “inactive”. As for `Cc1ncc([N+](=O)[O-])n1CCOC(=O)c1ccc(Br)cc1`, the Potency was 1.16 µM (active). The same measure for `Cc1ncc([N+](=O)[O-])n1CCOC(=O)NC(Nc1ccc(F)cc1)C(Cl)(Cl)Cl` (stereo not drawn): 0.46 µM (active). The same measure for `Cc1ccc(C)c(-c2nnc(NC(=O)c3ccc([N+](=O)[O-])o3)o2)c1`: 0.516 µM (active); for `O=c1c([N+](=O)[O-])cccn1Cc1cccc(Br)c1`: 2.05 µM (active); for `CCN(CC)CCOC(=O)c1ccc(N/C=C(/C#N)c2nc(-c3ccc4c(c3)OCO4)cs2)cc1`: 2.05 µM (active).

Take `C[C@]12c3[nH]c4ccc(Cl)cc4c3CCN1C(=O)[C@@H](CC(=O)NCCN1CCOCC1)C[C@@H]2C(=O)N1CCOCC1`: the Potency entry was “inactive”. On to `CN(C(=O)c1cccc(NC(=O)Cc2ccc(NC(=O)C3CCN(C(=O)c4ccccc4)CC3)cc2)c1)C1CC1`, for which the Potency entry was “inactive”. For `Cc1ccc(-c2[nH][nH]c(=O)c(=O)c2N=Nc2ccccc2)cc1` the value was 1.3 µM (active). For `COCCNC(=O)/C(C#N)=C/c1ccc(O)c([N+](=O)[O-])c1` the value was 4.6 µM (active); for `COc1ccc(N(CC(=O)N/N=C/c2cccc(OC)c2OC)S(=O)(=O)c2ccccc2)cc1`, “inactive”; for `Cc1cc(N2CCN(C)CC2)nc2ccc(NC(=S)N3CCN(c4ccc(F)cc4)CC3)cc12`, 1.3 µM (active). For `Cc1ncc([N+](=O)[O-])n1CCOC(=O)c1ccc(Cl)cc1Cl` the value was 0.818 µM (active); for `COc1ccc(CNC(=O)COc2cccnc2[N+](=O)[O-])cc1OC`, 11.6 µM (active). `Cc1ccn(-c2ccc(NC(=O)c3cccs3)cc2)n1`: the Potency was 16.3 µM (active). For `CN(C)/[N+]([O-])=N/Oc1ccc([N+](=O)[O-])cn1` the value was 2.59 µM (active). For `CCOC(=O)N1CCN(C(=O)c2cc(-c3ccc(OCC)cc3)nc3ccccc23)CC1` the value was 2.9 µM (active). For `CCOC(=O)C1CCN(c2ccc([N+](=O)[O-])c(C(C)=O)c2)CC1` the value was 2.31 µM (active); for `CC(C)C(=O)N1CCN(c2ccc(NC(=O)c3ccc([N+](=O)[O-])o3)cc2Cl)CC1`, 1.03 µM (active). As to `Cc1csc(NC(=O)c2cn3ccccc3n2)n1`, the Potency is 1.63 µM (active).

For `Cc1cc(NC(=O)c2ccc3c(c2)OCCO3)no1`, the Potency is 1.16 µM (active). The same measure for `CCC1=C(OC(=O)N(CC)CC)N2C(=O)OC(=NCC(=O)OC)[C@]2(C)[C@H]2C1=CC[C@H]1C(=O)N(CC)C(=O)[C@H]12`: “inactive”; for `Cc1ccc(Nc2nc(=O)c3cc([N+](=O)[O-])ccc3s2)cc1`: 7.29 µM (active). The same measure for `CCn1cc(-c2cc(C(=O)O)c3ccccc3n2)cn1`: 5.16 µM (active); for `CC(C)(C)NC(=O)CCN(/N=C/c1ccc([N+](=O)[O-])o1)C1=NS(=O)(=O)c2ccccc21`: 1.16 µM (active).
